Source: PubChem BioAssay
PLK1 PBD block: qHTS for Inhibitors of PLK1-PDB (polo-like kinase 1 - polo-box domain): Primary Screen; Serine/threonine-protein kinase PLK1 (Homo sapiens), P53350; Plk1 PBD binding of FITC phosphopeptide, fluorescence polarization; Potency, µM, for the others: max response, negative = inhibition, hits mostly inhibitors; 360,000 compounds, 2.8% hits; further: potency means the concentration at half of the fitted maximal effect; series mostly up to about 57 µM; on the % scale 0 is the no-effect control and ±100 the full control effect; nearly all actives have a fitted effect of over 65% in size
PI5P4K alpha inh: qHTS for Inhibitors of phosphatidylinositol 5-phosphate 4-kinase (PI5P4K) | Phosphatidylinositol 5-phosphate 4-kinase type-2 alpha (Homo sapiens), P48426 | PI5P4Kalpha enzyme, ADP-Glo luminescence, 60 min; hits give low values | max response, % | 330,000 compounds, 1.2% hits | AID 652105, 2013; active means max response of -50% or lower; inconclusive means between -30% and -50%; inactive means -30% or higher; further: value at the top dose of about 77 µM; on the % scale 0 is the no-effect control and ±100 the full control effect
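Luminescence from ADP-Glo served as readout of PI5P4Kalpha activity in a qHTS format. Reaction: enzyme, substrate, compound, ATP at 5 microM final, 60 min at RT.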
BAZ2B block: qHTS Assay for Inhibitors of BAZ2B; Bromodomain adjacent to zinc finger domain protein 2B (Homo sapiens), Q9UIF8; AlphaScreen BAZ2B-H3K14Ac peptide displacement; Potency, µM (doses to about 114 µM), for the others: at the highest dose activity change, negative = inhibition, hits mostly inhibitors; 360,000 compounds, 4.4% hits; AID 504333, 2011; further: potency means the concentration at half of the fitted maximal effect; on the % scale 0 is the no-effect control and ±100 the full control effect; nearly all actives have a fitted effect of over 60% in size
Target sequence (Q9UIF8 whole entry, looked up, the tested form may be a part): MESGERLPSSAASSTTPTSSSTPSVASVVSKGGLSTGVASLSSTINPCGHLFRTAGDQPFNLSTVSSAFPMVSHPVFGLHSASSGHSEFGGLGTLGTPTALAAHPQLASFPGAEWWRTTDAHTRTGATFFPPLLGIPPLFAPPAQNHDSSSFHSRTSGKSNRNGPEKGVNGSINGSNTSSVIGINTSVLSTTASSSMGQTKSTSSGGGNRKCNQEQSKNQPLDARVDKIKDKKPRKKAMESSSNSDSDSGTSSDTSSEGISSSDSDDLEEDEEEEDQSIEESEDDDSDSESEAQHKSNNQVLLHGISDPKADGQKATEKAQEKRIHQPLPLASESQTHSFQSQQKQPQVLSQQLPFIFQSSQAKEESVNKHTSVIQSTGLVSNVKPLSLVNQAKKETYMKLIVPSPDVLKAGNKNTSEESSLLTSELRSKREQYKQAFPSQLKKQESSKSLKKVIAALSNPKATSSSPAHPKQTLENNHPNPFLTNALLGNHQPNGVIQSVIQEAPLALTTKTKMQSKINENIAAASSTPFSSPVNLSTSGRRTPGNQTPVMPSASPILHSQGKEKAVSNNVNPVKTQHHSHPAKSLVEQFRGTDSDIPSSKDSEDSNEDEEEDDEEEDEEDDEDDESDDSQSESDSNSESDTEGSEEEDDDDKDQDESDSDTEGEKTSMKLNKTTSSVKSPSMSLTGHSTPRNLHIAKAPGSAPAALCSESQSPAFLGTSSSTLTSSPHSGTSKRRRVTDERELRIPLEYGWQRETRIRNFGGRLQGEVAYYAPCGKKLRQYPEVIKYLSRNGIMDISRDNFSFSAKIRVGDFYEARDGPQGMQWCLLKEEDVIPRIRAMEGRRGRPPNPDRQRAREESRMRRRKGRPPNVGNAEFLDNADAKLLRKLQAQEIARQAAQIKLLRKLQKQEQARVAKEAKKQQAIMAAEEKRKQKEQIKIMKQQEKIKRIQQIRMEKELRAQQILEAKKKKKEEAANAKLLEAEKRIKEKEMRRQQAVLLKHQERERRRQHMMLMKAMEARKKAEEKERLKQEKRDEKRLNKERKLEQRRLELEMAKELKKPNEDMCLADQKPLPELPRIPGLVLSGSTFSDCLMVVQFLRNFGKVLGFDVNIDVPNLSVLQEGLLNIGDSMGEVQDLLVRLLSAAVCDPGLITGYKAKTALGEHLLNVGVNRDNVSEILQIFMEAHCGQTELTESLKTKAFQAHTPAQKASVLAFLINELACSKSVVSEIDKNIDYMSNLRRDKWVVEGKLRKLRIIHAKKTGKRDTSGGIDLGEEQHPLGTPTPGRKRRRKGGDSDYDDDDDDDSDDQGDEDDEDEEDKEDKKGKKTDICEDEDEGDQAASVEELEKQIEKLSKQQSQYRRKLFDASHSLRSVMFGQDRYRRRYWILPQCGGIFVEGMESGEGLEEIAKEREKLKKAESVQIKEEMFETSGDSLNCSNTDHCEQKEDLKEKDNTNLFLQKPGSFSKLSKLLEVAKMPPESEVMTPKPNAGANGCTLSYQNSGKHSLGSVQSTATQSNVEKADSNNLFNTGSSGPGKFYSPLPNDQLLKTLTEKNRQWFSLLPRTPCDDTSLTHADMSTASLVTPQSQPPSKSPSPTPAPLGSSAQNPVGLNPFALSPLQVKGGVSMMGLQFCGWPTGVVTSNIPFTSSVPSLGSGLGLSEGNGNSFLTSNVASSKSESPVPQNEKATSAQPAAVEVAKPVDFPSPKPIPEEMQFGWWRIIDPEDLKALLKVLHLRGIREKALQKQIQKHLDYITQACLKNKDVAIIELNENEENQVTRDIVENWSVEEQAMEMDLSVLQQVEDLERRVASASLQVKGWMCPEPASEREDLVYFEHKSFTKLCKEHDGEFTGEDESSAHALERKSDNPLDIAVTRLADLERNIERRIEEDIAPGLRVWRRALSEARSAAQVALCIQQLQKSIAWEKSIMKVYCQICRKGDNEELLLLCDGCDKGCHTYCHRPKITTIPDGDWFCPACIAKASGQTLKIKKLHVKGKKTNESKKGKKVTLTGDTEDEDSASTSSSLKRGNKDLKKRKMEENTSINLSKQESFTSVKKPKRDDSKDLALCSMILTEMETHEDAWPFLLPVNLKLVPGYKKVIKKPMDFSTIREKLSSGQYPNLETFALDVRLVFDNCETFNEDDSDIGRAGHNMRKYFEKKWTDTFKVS
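AlphaScreen luminescence quantifies BAZ2B engagement of H3K14Ac peptide; the protein and biotinylated peptide are both at 50 nM final, buffer PBS pH 7.4 with 0.01% Tween-20, all steps at room temperature.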
HP1b binding inh: HTS for Inhibitors of HP1-beta Chromodomain Interactions with Methylated Histone Tails. AlphaScreen HP1-beta / biotin-H3K9me3 peptide binding. Potency, µM (doses to about 114 µM), inactives show top-dose activity change, negative = inhibition, most hits filed as inhibitors. 390,000 compounds, 0.56% hits. AID 540317, 2011; further: potency means the concentration at half of the fitted maximal effect; nearly all actives have a fitted effect of over 70% in size
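AlphaScreen: HP1-beta (50 nM) preformed 30 min with biotin-H3(1-18)K9me3 peptide (50 nM) in PBS pH 7.4, 0.01% Tween-20. Compound added for 30 min at RT, then streptavidin donor/nickel chelate acceptor beads (10 ug/mL) for 30 min.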
G9a inh: qHTS Assay for Inhibitors of Histone Lysine Methyltransferase G9a; G9a H3K9 monomethylation, AlphaScreen, 2 h; AID 504332, 2011; 350,000 compounds, 8.8% hits; Histone-lysine N-methyltransferase EHMT2 (Homo sapiens), Q96KQ7; Potency, µM (titrated, usually from 102 µM), without a hit: top-dose activity, negative = inhibition, hits mostly inhibitors; further: potency means the concentration at half of the fitted maximal effect; on the % scale 0 is the no-effect control and ±100 the full control effect; nearly all actives have a fitted effect of over 75% in size
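Using a bead-based AlphaScreen, monomethylated H3K9 product from 2 h room-temperature reactions (G9a 20 nM, peptide 500 nM, SAM 20 uM) was detected with 0.5 ug/mL rabbit anti-H3K9me1 antibody.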
JMJD2A Tudor: qHTS Assay for Inhibitors of JMJD2A-Tudor Domain; Lysine-specific demethylase 4A (Homo sapiens), O75164; 390,000 compounds, 4.4% hits; AlphaScreen JMJD2A-Tudor / H3K4me3 peptide binding; Potency, µM (titrated, usually from 114 µM), without a hit: at the highest dose activity change, negative = inhibition, usual class: inhibitors; further: potency means the concentration at half of the fitted maximal effect; on the % scale 0 is the no-effect control and ±100 the full control effect; nearly all actives have a fitted effect of over 50% in size
Starred values were filed as active, the others as inactive; u = inconclusive; x = no result shown; ! = a repeat was not active; [ ] = remark or other dose. The list is not random: actives were taken first. Their share in the collection is about 12%. Unless noted, the call rests on the fitted dose curve; in most records, active means well fitted curve in the direction sought with a large enough effect; inconclusive means small, poorly fitted or top-dose-only effect, or another doubt; inactive means no such curve, though single readings can be large; an effect the other way counts as inactive or inconclusive.

SMILES | PLK1 PBD block | PI5P4K alpha inh | BAZ2B block | HP1b binding inh | G9a inh | JMJD2A Tudor
CCSc1nc2c(c(=O)[nH]c(=O)n2C)n1CC(O)COc1ccccc1 (configuration not stated) | 5.4% | -3.3 | x | 48.5% | 8.5% | -13.6%
Cc1ccc(C(=O)CC2(O)C(=O)N(Cc3ccccc3)c3ccccc32)o1 (configuration not stated) | -3.2% | -1.6 | -8.2% | 4.9% | -5.9%[59 µM] | -22.9%
COc1ccccc1N1CCN(S(=O)(=O)CCNC(=O)c2cccc(F)c2)CC1 | -8.7% | 0.1 | 3.3% | 6.8% | 13.6%[2.33 µM] | -15.9%
O=c1cc(CO)oc(C(Nc2ccccn2)c2ccsc2)c1O (configuration not stated) | x | x | u | x | 2µM* | x
COc1ccc(NC2CCCN(C(=O)c3cccc(N4CCNC4=O)c3)C2)cc1 (configuration not stated) | -2.4% | 7.1 | -13.6% | 11.0% | 39.8µM* | -15.3%
COc1ccccc1C(C)NC(=O)c1ccc(NC(=O)CC2SC(N3CCCC3)=NC2=O)cc1 (configuration not stated) | 2.6% | 0.4 | -3.3% | 27.0% | 5.7%[59 µM] | 0.7%
O=C(O)c1ccc2c(c1)C(=O)N(c1cccc(C(=O)/C=C/c3ccccc3)c1)C2=O | 42.3µM* | -13.1 | -38.8% | -0.3% | x | -2.7%
COc1ccccc1CNCCS(=O)(=O)NN1CCOCC1 | 10.6µM* | u | x | 45.2% | x | -0.7%
O=C(O)[C@@H]1CC(O)CN1C(=O)CCc1c[nH]c2ccccc12 (some centres not stated) | -17.3% | -0.2 | -12.4% | 43.5% | -7.4% | -18.2%
Clc1ccccc1-c1cc(NCc2ccccc2)ncn1 | x | x | x | x | -0.7%[0.501 µM] | x
Clc1ccc(-c2nnc3sc(Cc4cccs4)nn23)c(Cl)c1 | -5.6% | -29.5 | -32.4% | 37.1% | 39.8µM* | -21.6%
O=C1c2ccccc2C(O)(c2ccccc2)N1CCc1ccccc1 (configuration not stated) | 0.6% | 0.3 | 0.0% | 41.3% | 25.9% | -7.3%
C(=C\c1ccco1)/C1=NN(c2ccccc2)C(c2ccco2)C1 (configuration not stated) | 0.6% | -10.4 | u | 54.9% | -0.6%[59 µM] | 31.2%
Cc1cc2cc(CCNC(=O)CCCc3ccccc3)c(=O)[nH]c2cc1C | -19.8% | 4.4 | -13.1% | 26.5% | 18.1%[59 µM] | -3.3%
COc1ccc(CCNCC(=O)Nc2ccc(OC(F)(F)F)cc2)cc1OC | -13.6% | 9.2 | u | u | 31.6µM* | 20µM*
COc1ccc(NS(=O)(=O)c2ccc(-n3cnnn3)cc2)cc1OC | 3.5% | 3.3 | -2.8% | 20.4%[57 µM] | u | -4.3%
O=C(O)c1ccc(COc2ccc3ccccc3c2/C=C2/NC(=O)N(Cc3ccc(F)cc3)C2=O)cc1 | u | 5.2 | 28.2µM* | u | u | 20µM*
CCOc1ccc(CCNC(=O)c2cc3c(s2)-c2ccccc2OC3)cc1OCC | x | x | 6.4% | 23.9% | -4.0%[59 µM] | u
Cc1cc(S(=O)(=O)Nc2nc(CN3CCOCC3)nc3sc4c(c23)CCC4)cc(C)c1C | u | -29.8 | u | -3.6% | 44.7µM* | -35.2%
CCOC(=O)C1=C(C)NC(=NC)SC1c1ccccc1 (configuration not stated) | 21.2µM* | -2.5 | -24.7% | -18.4% | 2.5% | u
COc1ccccc1N(CC(=O)Nc1ccc2c(c1)OCO2)S(=O)(=O)c1ccccc1 | -7.0% | -1.1 | 56.2µM* | -3.5% | 28.2µM* | u
Cc1c(Cl)cccc1NS(=O)(=O)c1ccccc1 | u | 2.2 | x | 2.6% | x | -4.9%
CCCCc1nc2ccccc2[nH]1 | -10.8% | 3.6 | 4.5% | 7.1% | 7.9% | -8.6%
COc1cc(OC)cc(-c2nnc(SCc3ccc(C(=O)O)cc3)o2)c1 | 18.9µM* | -17.7 | 5.1% | 10.5% | 39.8µM* | -24.1%
CC(=O)N(C(C)=O)c1nc2nc(C)cc(C)n2n1 | u | -16.1 | 56.2µM* | -21.6% | u | u
SMILES | PLK1 PBD block | PI5P4K alpha inh | BAZ2B block | HP1b binding inh | G9a inh | JMJD2A Tudor
CN1C(=O)C2(c3ccccc31)N(C)CC(c1ccccn1)C21SC(=S)N(Cc2ccco2)C1=O (configuration not stated) | -2.7% | -0.9 | 22.4µM* | u | x | 28.2µM*
COc1ccc(CNCc2cccc3ccccc23)cc1 | 1.7% | 4.4 | u | u | x | 17.8µM*
Cc1cc(C)cc(NC(=O)CSc2n[nH]c(-c3cccnc3)n2)c1 | -13.7% | -11.3 | 3.6% | 21.1% | 11.8% | -11.2%
Cc1ccc(Cl)cc1-n1ncc2c(N3CCC(C)CC3)ncnc21 | x | x | 43.6% | 36.3% | 11.0%[59 µM] | 11.6%
CCOc1ccc(NC(=O)CN2CCc3cc4c(cc3C2)OCCCO4)cc1OCC | 29.9µM* | -2.6 | -1.1% | -6.3% | 10.4% | u
CCCCCCN1C=CC=C/C1=C/C=C(C#N)C#N | u | -6.4 | 25.1µM* | -22.6% | 44.7µM* | u
Cc1ccn2c(-c3n[nH]c(=S)n3C)c(C)nc2c1 | u | -21.3 | -0.1% | u | 8.91µM* | 8.91µM*
Nc1nnnn1/N=C/c1ccc(F)cc1 | -2.4% | -0.5 | -4.8% | 44.4% | 32.4% | -12.8%
C=CC[N+]1([C@H]2C[C@H]3[C@@H]4CC[C@H]5C[C@H](O)[C@@H](N6CCOCC6)C[C@]5(C)[C@H]4CC[C@]3(C)[C@H]2OC(C)=O)CCCC1 | x | x | x | x | -24.6%[12.7 µM] | x
COc1ccc(CN2CCN(Cc3cccc(F)c3)CC2)cc1OC | -10.5% | -10.4 | 22.4µM* | u | -10.7%[2.33 µM] | 3.16µM*
COc1ccc(S(=O)(=O)NCc2ccccn2)cc1C | 2.6% | 1.2 | x | x | x | x
O=C(O)c1ccc(C2(c3ccc(C(=O)O)cc3)OC(=O)c3ccccc32)cc1 | 1.3% | -0.8 | 12.2%[0.457 µM] | 63.0% | x | -8.6%
COC(=O)CN1C(=O)Nc2ccc(Cl)cc2C1c1ccccc1 (configuration not stated) | -12.8% | 5.8 | -18.5% | 18.7% | 7.0% | -11.6%
c1ccc(C2c3[nH]c4ccccc4c3CCN2Cc2cccn2-c2ccccn2)nc1 (configuration not stated) | 4.7% | -3.2 | 20µM* | -9.2% | u | u
O=C(O)c1ccc(-c2nc3ccccc3[nH]2)cc1 | 3.7% | -1.8 | -14.4% | 23.5% | -16.3%[59 µM] | -27.3%
O=C(O)c1cc2ccccc2c(N=Nc2cccnc2)c1O | -7.9% | -9.0 | u | u | 50.1µM* | -32.0%
O=C(COC(=O)C1CC2C=CC1C2)Nc1ccc([N+](=O)[O-])cc1 (configuration not stated) | -4.6% | 0.9 | x | 16.3%[57 µM] | x | -11.0%
CN1CCN(c2ncc3nc(-c4cn(C)c5ccccc45)c(=O)n(CCC#N)c3n2)CC1 | x | x | x | x | 3.7%[0.501 µM] | x
COCCCNCC(=O)Nc1ccc(OC(F)(F)F)cc1 | 3.5% | -1.7 | u | -9.7% | 8.91µM* | 2.82µM*
